Measured values from ChEMBL document CHEMBL3988442, “University of Dundee, Small-Polar-MMV Screening Library” (2021).
For some of these results: Entries with a potency or affinity are not part of this list.

What was measured:
Design in all cases: scale not given: direction of the effect not stated beside the values
[1] = molecular target: Protein translocase subunit SecA (Escherichia coli (strain K12)) (UniProt P10408); test: Assay to Identify E. coli SecA ATPase Inhibitors; format: functional; conditions: 30 µM
Sequence of Protein translocase subunit SecA (Escherichia coli (strain K12)) (P10408 whole entry): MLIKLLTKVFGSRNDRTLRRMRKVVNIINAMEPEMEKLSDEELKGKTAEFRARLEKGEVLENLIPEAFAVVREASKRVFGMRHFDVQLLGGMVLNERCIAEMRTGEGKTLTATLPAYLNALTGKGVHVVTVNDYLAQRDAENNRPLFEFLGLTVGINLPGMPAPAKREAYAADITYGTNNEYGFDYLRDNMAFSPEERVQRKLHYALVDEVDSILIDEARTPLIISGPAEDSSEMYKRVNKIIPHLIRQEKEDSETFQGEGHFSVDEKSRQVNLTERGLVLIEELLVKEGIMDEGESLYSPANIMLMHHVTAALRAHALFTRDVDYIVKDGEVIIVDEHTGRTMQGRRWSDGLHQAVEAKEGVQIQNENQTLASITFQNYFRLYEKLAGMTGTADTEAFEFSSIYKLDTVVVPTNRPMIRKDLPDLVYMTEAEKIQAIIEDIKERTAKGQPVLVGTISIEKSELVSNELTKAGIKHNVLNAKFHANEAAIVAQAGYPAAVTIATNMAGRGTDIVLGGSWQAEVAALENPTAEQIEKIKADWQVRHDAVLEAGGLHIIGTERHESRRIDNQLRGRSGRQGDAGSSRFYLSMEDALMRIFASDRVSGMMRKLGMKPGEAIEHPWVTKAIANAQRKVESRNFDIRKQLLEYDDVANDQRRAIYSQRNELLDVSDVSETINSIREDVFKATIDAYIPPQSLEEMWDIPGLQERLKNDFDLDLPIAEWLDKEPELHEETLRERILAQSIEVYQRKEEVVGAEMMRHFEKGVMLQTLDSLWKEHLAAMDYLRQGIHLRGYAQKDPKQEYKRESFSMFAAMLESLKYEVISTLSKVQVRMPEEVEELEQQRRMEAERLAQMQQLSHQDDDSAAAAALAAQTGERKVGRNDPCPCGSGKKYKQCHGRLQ

[2] = molecular target: T1, Ubiquitin-activating enzyme e1, putative (Leishmania donovani (strain BPK282A1)) (UniProt E9BSI1); test: Leishmania donovani Ubiquitin Activating Enzyme (LdE1); format: functional; conditions: 30 µM
T1 sequence (whole entry): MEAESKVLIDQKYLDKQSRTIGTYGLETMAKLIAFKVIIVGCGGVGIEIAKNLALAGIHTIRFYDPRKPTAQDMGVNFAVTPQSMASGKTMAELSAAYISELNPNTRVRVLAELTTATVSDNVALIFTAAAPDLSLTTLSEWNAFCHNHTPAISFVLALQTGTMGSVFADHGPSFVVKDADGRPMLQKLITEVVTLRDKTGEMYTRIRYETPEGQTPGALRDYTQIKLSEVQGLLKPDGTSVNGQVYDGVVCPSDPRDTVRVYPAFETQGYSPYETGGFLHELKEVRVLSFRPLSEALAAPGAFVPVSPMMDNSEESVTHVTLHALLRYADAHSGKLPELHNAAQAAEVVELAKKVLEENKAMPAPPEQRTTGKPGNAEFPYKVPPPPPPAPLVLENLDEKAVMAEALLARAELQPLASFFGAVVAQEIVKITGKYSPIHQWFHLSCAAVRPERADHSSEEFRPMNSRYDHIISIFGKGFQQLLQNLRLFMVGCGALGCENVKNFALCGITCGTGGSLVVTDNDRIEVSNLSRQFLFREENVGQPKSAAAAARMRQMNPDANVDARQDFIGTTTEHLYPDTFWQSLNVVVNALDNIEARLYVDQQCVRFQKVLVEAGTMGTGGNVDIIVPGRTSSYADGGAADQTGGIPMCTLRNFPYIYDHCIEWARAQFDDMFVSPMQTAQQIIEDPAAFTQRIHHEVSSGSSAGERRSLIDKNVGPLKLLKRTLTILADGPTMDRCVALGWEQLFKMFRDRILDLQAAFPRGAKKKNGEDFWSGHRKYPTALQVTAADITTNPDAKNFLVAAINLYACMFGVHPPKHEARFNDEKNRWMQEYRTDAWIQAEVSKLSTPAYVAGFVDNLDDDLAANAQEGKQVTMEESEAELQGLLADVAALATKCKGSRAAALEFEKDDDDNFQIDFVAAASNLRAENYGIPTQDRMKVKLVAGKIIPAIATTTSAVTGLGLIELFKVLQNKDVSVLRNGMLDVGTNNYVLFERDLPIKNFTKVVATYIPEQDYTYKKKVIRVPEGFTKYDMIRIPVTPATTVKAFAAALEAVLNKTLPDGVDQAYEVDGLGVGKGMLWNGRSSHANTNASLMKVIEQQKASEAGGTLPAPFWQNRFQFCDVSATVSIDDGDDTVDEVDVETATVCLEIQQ

[3] = molecular target: T2, Aspartate--tRNA(Asp/Asn) ligase (Mycobacterium tuberculosis (strain ATCC 25618 / H37Rv)) (UniProt P9WFW3); test: Assay for Asp RNA synthetase-1 from Mycobacterium tuberculosis; format: functional; conditions: 30 µM; also: in the data most compounds retested in dose-response had high values
T2 sequence (whole entry): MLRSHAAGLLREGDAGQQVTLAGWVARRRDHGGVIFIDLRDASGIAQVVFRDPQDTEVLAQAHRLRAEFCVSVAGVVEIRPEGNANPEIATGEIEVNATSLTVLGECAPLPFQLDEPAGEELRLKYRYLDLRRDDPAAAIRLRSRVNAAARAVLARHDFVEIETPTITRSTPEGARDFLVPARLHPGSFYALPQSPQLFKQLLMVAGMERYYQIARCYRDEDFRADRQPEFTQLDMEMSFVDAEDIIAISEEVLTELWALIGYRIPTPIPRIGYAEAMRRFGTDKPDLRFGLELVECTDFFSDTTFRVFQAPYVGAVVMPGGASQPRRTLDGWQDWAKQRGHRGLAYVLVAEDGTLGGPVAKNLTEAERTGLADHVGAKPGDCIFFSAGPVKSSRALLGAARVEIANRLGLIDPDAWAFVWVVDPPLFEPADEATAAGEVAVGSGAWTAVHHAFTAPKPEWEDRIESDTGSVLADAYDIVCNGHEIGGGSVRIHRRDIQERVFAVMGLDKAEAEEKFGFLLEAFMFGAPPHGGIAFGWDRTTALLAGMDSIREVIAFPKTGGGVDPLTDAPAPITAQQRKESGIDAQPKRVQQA

[4] = molecular target: AMP-activated protein kinase, AMPK (Homo sapiens) (UniProt P54646+O43741+P54619+Q9UGJ0+Q9Y478+Q13131+Q9UGI9); test: AMP-dependent Kinase enzyme assay. An in vitro enzyme assay that detects ADP turnover that is directly proportional to AMPK activity. This uses naive AMPK that is activated during the assay with MK-8722; format: functional; conditions: 30 µM
[5] = molecular target: Sialic acid-binding Ig-like lectin 9 (Homo sapiens) (UniProt Q9Y336); test: Hs-Siglec9 ALPHAscreen SOP 20170721; conditions: 10 µM
Sequence of Sialic acid-binding Ig-like lectin 9 (Homo sapiens) (Q9Y336 whole entry): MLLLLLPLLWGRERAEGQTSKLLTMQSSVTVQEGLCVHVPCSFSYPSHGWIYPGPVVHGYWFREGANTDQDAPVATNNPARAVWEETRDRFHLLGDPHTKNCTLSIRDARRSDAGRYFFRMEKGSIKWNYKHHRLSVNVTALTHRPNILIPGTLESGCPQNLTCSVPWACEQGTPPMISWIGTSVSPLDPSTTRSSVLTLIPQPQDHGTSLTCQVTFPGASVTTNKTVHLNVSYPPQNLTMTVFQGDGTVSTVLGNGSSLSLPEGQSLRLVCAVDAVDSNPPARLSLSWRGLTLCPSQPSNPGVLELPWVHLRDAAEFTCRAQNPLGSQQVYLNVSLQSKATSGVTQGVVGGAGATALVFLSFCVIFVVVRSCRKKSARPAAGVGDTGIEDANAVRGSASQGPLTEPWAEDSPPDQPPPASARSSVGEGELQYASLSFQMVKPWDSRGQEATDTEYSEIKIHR

Trypanosoma cruzi = test: Trypanosoma cruzi phosphomannomutase and mannose-1-phosphate guanylyltransferase assay; format: functional; conditions: 10 µM
[6] = molecular target: T3, Arginase-2, mitochondrial (Homo sapiens) (UniProt P78540); test: in vitro enzyme assay to detect the production of urea directly proportional to the activity of Arginase II; format: functional; conditions: 33.3 µM; also: in the data most compounds retested in dose-response had high values
T3 sequence (whole entry): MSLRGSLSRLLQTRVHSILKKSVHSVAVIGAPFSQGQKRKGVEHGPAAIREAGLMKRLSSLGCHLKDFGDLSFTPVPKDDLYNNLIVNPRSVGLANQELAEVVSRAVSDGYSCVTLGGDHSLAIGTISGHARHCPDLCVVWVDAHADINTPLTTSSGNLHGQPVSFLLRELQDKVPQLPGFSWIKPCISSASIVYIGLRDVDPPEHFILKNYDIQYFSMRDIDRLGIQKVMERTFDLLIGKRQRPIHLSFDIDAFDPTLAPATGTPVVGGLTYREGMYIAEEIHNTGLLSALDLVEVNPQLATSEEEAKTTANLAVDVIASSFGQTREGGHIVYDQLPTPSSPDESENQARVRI

[7] = molecular target: T4, Proteasome subunit beta (Trypanosoma cruzi) (UniProt O96673); test: Trypanosoma cruzi proteasome chymotrypsin-like activity (TcProtChymo) assay.; also: in the data most compounds retested in dose-response had high values; format: functional; conditions: 9.37 µM
T4 sequence (whole entry): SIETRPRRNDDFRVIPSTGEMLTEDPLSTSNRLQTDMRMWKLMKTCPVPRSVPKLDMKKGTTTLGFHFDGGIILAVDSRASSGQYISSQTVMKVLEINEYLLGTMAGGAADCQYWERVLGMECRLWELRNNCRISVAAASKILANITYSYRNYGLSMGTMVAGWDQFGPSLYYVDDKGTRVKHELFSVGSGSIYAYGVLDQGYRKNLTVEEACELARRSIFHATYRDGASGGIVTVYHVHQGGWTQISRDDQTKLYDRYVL

Homo sapiens = species: Homo sapiens; test: To identify inhibition of the IFN signalling (Jak-Stat) pathway via expression of an eGFP reporter gene under the control of an IFN-stimulated response element (ISRE) containing MxA promoter.; format: functional; conditions: 30 µM
[8] = molecular target: Shiga toxin 2 (Escherichia coli O157:H7) (UniProt P09385+P09386); test: E. coli 0.157:H7 Shiga Toxin SOP - stx2 screening assay; format: functional; conditions: 30 µM
[9] = molecular target: T5, Tyrosyl-tRNA synthetase, putative (Trypanosoma cruzi (strain CL Brener)) (UniProt Q4DSP6); test: Trypanosoma cruzi tyrosyl tRNA synthetase (TcYRS) _High Tyrosine SOP; format: functional; conditions: 30 µM; also: in the data most compounds retested in dose-response had high values
T5 sequence (whole entry): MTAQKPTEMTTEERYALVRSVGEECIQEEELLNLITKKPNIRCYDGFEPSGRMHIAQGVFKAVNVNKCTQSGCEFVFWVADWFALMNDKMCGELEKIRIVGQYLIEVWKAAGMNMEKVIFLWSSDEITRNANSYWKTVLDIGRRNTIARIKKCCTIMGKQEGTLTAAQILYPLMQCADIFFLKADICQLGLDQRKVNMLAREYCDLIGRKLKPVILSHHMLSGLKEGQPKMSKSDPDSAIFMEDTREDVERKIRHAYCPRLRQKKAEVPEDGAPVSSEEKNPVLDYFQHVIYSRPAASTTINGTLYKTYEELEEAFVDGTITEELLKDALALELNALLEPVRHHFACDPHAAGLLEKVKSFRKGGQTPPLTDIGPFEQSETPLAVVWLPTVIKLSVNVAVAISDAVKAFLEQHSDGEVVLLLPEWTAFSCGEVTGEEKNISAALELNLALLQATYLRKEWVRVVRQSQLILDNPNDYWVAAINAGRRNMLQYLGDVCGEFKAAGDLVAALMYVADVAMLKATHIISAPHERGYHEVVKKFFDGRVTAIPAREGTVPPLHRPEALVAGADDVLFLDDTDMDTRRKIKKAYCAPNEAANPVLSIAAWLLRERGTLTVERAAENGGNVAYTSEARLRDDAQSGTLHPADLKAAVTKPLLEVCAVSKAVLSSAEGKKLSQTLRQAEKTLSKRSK

[10] = molecular target: T5, Tyrosyl-tRNA synthetase, putative (Trypanosoma cruzi (strain CL Brener)); test: Trypanosoma cruzi tyrosyl tRNA synthetase (TcYRS) SOP; format: functional; conditions: 30 µM
[11] = molecular target: Chromo domain-containing protein 1 (Saccharomyces cerevisiae (strain ATCC 204508 / S288c) (Baker's yeast)) (UniProt P32657); test: ScCHD-1 Enzyme Inhibition Assay; format: functional; conditions: 30 µM; also: in the data most compounds retested in dose-response had high values
Sequence of Chromo domain-containing protein 1 (Saccharomyces cerevisiae (strain ATCC 204508 / S288c) (Baker's yeast)) (P32657 whole entry, the tested form may be a part): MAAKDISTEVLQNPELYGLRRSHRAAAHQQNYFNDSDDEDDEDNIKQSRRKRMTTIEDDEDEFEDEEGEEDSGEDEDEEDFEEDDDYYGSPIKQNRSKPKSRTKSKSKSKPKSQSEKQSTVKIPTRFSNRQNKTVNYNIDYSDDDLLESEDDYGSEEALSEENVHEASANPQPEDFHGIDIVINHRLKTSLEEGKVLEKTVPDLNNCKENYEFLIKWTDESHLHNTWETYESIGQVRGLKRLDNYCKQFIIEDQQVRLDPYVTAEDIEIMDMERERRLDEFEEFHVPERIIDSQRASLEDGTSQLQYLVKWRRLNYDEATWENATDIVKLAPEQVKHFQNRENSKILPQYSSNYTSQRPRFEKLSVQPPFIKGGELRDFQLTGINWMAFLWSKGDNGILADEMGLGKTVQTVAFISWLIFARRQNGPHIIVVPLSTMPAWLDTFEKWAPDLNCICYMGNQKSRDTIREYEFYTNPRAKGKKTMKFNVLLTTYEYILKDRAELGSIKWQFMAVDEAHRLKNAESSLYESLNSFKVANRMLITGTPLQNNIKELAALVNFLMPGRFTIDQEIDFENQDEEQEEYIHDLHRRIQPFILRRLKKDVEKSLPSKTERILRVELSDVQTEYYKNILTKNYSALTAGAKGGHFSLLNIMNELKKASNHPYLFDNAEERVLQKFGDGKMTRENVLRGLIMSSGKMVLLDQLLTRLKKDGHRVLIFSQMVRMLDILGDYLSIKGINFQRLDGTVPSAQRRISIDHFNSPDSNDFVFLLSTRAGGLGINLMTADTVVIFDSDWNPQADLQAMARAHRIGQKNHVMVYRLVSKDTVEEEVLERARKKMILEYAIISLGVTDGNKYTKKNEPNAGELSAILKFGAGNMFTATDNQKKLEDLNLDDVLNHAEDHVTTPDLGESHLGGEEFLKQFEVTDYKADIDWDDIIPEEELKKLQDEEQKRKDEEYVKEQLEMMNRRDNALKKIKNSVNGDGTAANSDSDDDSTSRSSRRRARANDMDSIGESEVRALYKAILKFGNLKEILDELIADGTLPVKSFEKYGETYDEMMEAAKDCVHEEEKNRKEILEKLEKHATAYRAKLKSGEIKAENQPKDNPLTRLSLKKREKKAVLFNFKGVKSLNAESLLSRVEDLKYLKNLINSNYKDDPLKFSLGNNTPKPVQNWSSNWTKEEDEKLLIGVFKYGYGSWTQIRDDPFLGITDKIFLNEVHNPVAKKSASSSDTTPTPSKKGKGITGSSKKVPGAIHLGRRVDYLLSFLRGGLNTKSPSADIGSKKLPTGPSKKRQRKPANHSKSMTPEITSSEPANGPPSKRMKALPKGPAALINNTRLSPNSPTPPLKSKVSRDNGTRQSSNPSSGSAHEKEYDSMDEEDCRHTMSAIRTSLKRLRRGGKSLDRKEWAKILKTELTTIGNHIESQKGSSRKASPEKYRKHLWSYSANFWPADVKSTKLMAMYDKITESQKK

Compound	Percent Effect [1]	Percent Effect [2]	Percent Effect [3]	Percent Effect [4]	Percent Effect [5]	Percent Effect (Trypanosoma cruzi)	Percent Effect [6]	Percent Effect [7]	Percent Effect (Homo sapiens)	Percent Effect [8]	Percent Effect [9]	Percent Effect [10]	Percent Effect [11]
O=C(Cc1cccs1)N1C[C@@H]2OCCN(CC3CCCC3)[C@@H]2C1	-3.05%	11%	-2.94%	-0.507%	19.2%	1.59%	-6.79%	4.37%	-10.9%	13.2%	4.17%	6.17%	-1.65%
O=C(CC1CC1)N[C@@H]1CN(Cc2ccncc2)C[C@@H]2CCCO[C@@H]21	0.104%	5.33%	-1.92%	-0.724%	-5.17%	2.12%	-47.1%	8.38%	-8.9%	-6.38%	5.21%	7.5%	-4.5%
c1cncc(N2CCCC3(CN(Cc4cccs4)CCO3)C2)c1 (stereo not given)	-4.82%	8.11%	1.48%	-14.4%	-11.3%	-4.2%	-1.59%	8.12%	29.1%	1.28%	-1.08%	5.13%	-3.66%
c1cnc(NC[C@@H]2CCC[C@@H]3CN(Cc4cccnc4)C[C@@H]32)nc1	0.229%	10.8%	-0.324%	-2.93%	-7.32%	1.56%	25.4%	15.5%	10.2%	-34.3%	13.9%	18.3%	-3%
NC(=O)N1C[C@H]2CN(Cc3nccs3)C[C@H]2C1	0.982%	10.8%	2.58%	9.05%	-13%	-3.62%	1.59%	16.6%	5.62%	-3.75%	3.24%	12.8%	-3.89%
CNC(=O)[C@@]12CCCN(c3ncccn3)[C@@H]1CN(C)C2	-7.94%	5.2%	-0.539%	20.5%	-6.43%	-6.21%	4.52%	9.4%	14.9%	-9.88%	-4.23%	-1.28%	-2.69%
O=C(Nc1cccnc1)[C@H]1CN(Cc2nccs2)C[C@H]2OCC[C@@H]12	-4.22%	2.67%	-1.01%	6.75%	-6.59%	-0.591%	-0.233%	3.61%	15%	-17.1%	-2.13%	-6.41%	2.83%
O=C(CN1CCN(C(=O)Cc2ccc3c(c2)OCCO3)CC1)NC1CC1	-0.996%	18.2%	3.1%	0.741%	0.674%	2.06%	-2.13%	11.8%	-0.0292%	-19.4%	6.8%	12.2%	-6.48%
Cc1ccccc1CC(=O)N1CCN(C2CCOC2=O)CC1 (stereo not given)	-3.96%	13.5%	-0.136%	-7.8%	2.56%	-5.75%	-2.81%	7.03%	11.9%	23.2%	10.3%	16.1%	-7.37%
Cc1cc(CN2CC[C@H]3C[C@H](c4nccs4)O[C@@H]3C2)no1	2.63%	-2.7%	-1.08%	5.99%	4.06%	-1.47%	0.319%	12.9%	-4.4%	3.88%	0%	0%	7.66%
